From PubChem BioAssay (NCATS) come the findings set out here.

Each structure is given as a SMILES string. Results filed as inconclusive are left out. A call without a number means that no potency is given here. Values without a mark were called inactive. Active and inactive are the calls of the source. The call rests on the fitted dose curve; in most records, active means well fitted cell-killing curve with a large enough effect; inconclusive means small, poorly fitted or top-dose-only effect; inactive means flat fitted curve, though single readings scatter.

The nature of the first assay: Cellular viability qHTS for adrenocortical cancer (ACC) cell line SW-13 (AID 1963989).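 Further: cells grown in serum-free medium with ITS supplement; nearly all actives have a fitted effect of over 65% in size.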 The conditions noted are these: SW-13 ACC cells viability, CellTiter-Glo, 48 h; activity (max response): active compounds read low. The procedure, abridged: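 48 h treatment, SW-13 in ITS/DMEM serum-free; doses up to 46 uM; readout CellTiter-Glo luminescence; curve fit four-parameter logistic.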
With `Cc1c(C(=O)NCCO)[n+](=O)c2ccccc2n1[O-]`, the activity (max response) was 7.59%.

On to `Cc1ncc(COP(=O)(O)O)c(C=O)c1O`, for which the activity (max response) was 7.84%.

For the compound `CC(=O)Nc1ccn(C2COC(COC(=O)c3ccccc3)O2)c(=O)n1` (configuration not stated), the activity (max response) is -9.44%.

With `C=CCc1ccc(O)c(OC)c1`, the activity (max response) is 6.59%.

In the case of `O=C(O)CCCCCCCC(=O)O`, the activity (max response) was 10.6%.

In the case of `CCOC(=O)c1ccccc1O`, the activity (max response) is -1.17%.

Take `CCCCCCCCCCCCCCCCO`: the activity (max response) was 10.1%.

For the compound `C[C@H](O)C(=O)Nc1c(I)c(C(=O)NC(CO)CO)c(I)c(C(=O)NC(CO)CO)c1I`, the activity (max response) was 10.3%.

With `Cc1c(F)c(N2CCNC(C)C2)cc2c1c(=O)c(C(=O)O)cn2C1CC1` (configuration not stated), the activity (max response) is -0.964%.

Consider `Cc1scc2c1N(C(=O)CN1CCN(C)CC1)c1ccccc1NC2=O`, for which the activity (max response) was 2.88%.

As to `CC(=O)OCC(=O)Nc1cc(C#N)cc(NC(=O)COC(C)=O)c1Cl`, the activity (max response) is -0.531%.

Consider `O=C(O)c1ccccc1O`, for which the activity (max response) was 13.2%.

Another assay can be described thus: Cellular viability qHTS for adrenocortical cancer (ACC) cell line NCI-H295R (AID 1963990). Further: nearly all actives have a fitted effect of over 60% in size. Further: potency means the concentration at half of the fitted maximal effect. The conditions noted are these: CellTiter-Glo ATP luminescence, 48 h; series mostly up to 46.1 µM. The essentials:
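Compound titrations (up to 46 uM final) are applied to NCI-H295R cultures for 48 h at 37C. Viable cell number is estimated by CellTiter-Glo signal, normalised to DMSO and doxorubicin controls.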
`Cc1c(C(=O)NCCO)[n+](=O)c2ccccc2n1[O-]`: the Potency result is “inactive”.

On to `CC[N+](CC)(CC)CCOC(=O)C(C1CCCC1)C1CCCC1`, for which the Potency entry was “inactive”.

Regarding `NC(=O)NS(=O)(=O)c1ccc(Cl)cc1`, the Potency result is “inactive”.

For `FC(F)(F)C(Cl)Br` (configuration not stated), the Potency entry was “inactive”.

`CN1[C@@H]2CC[C@H]1CC(OC(=O)C(O)c1ccccc1)C2` (some centres not stated): the Potency entry was “inactive”.

Turning to `C=C(CC)C(=O)c1ccc(OCC(=O)O)c(Cl)c1Cl`, the Potency is 9.2 µM (active).

With `Cc1ncc(COP(=O)(O)O)c(C=O)c1O`, the Potency entry was “inactive”.

With `CC(C)(C)c1cc(C=O)cc(C(C)(C)C)c1O`, the Potency entry is “inactive”.

With `CC(=O)Nc1ccn(C2COC(COC(=O)c3ccccc3)O2)c(=O)n1` (configuration not stated), the Potency entry was “inactive”.

For the compound `CC(=O)N(CC(O)CO)c1c(I)c(C(=O)NCCO)c(I)c(C(=O)NCC(O)CO)c1I` (configuration not stated), the Potency result is “inactive”.

`C=CCc1ccc(O)c(OC)c1`: the Potency entry was “inactive”.

With `CC1(C)OC[C@@H]2O[C@@]3(C(=O)O)OC(C)(C)O[C@H]3[C@@H]2O1`, the Potency entry was “inactive”.

For the compound `O=C(O)CCCCCCCC(=O)O`, the Potency entry is “inactive”.

Consider `CCOC(=O)c1ccccc1O`, for which the Potency entry is “inactive”.

`NC(Cc1ccc(Cl)cc1)C(=O)O` (configuration not stated): the activity change, negative = viability loss is -11% [at 0.587 µM].

With `CCCCCCCCCCCCCCCCO`, the Potency result was “inactive”.

Consider `CCCCS(=O)(=O)N[C@@H](Cc1ccc(OCCCCC2CCNCC2)cc1)C(=O)O`, for which the Potency result is “inactive”.

`O=c1[nH]c(=O)n([C@H]2C[C@H](O)[C@@H](CO)O2)cc1C(F)(F)F`: the Potency entry was “inactive”.

For `NC(=O)NS(=O)(=O)c1ccc(N)cc1`, the Potency entry is “inactive”.

With `C[N+](C)(C)CCOC(N)=O`, the Potency result is “inactive”.

With `C[C@H](O)C(=O)Nc1c(I)c(C(=O)NC(CO)CO)c(I)c(C(=O)NC(CO)CO)c1I`, the Potency entry was “inactive”.

`O=C(O)Cc1csc(-c2ccc(Cl)cc2)n1`: the Potency result is “inactive”.

With `O=C(Cn1ccnc1[N+](=O)[O-])NCCO`, the Potency result is “inactive”.

With `COCC(=O)Nc1c(I)c(C(=O)NCC(O)CO)c(I)c(C(=O)N(C)CC(O)CO)c1I` (configuration not stated), the Potency result was “inactive”.

With `Cc1c(F)c(N2CCNC(C)C2)cc2c1c(=O)c(C(=O)O)cn2C1CC1` (configuration not stated), the Potency result was “inactive”.

Turning to `Cc1scc2c1N(C(=O)CN1CCN(C)CC1)c1ccccc1NC2=O`, the Potency result was “inactive”.

As for `CC(=O)OCC(=O)Nc1cc(C#N)cc(NC(=O)COC(C)=O)c1Cl`, the Potency result was “inactive”.

As to `C[C@]12CCC(=O)C=C1CC[C@@H]1[C@@H]2[C@@H](O)C[C@@]2(C)[C@H]1CC[C@]2(O)C(=O)CO`, the Potency result is “inactive”.

As to `CC(C)(C)c1ccc(C(O)CCCN2CCC(C(O)(c3ccccc3)c3ccccc3)CC2)cc1` (configuration not stated), the Potency is 4.11 µM (active).

Turning to `CCn1c(=O)c(-c2ccc(-c3cncs3)cc2Cl)cc2cnc(Nc3ccc(N4CCN(C)CC4)cc3)nc21`, the Potency result was “inactive”.

Consider `Cc1c(C)c2c(c(C)c1OC(=O)c1cccnc1)CC[C@@](C)(CCC[C@H](C)CCC[C@H](C)CCCC(C)C)O2`, for which the Potency result is “inactive”.

On to `CCCCCCCCCCC(CO)CCCCCCCC` (configuration not stated), for which the Potency entry is “inactive”.

Consider `Cc1cc(C(C)(C)C)c(O)c(C(C)(C)C)c1`, for which the Potency was 25.9 µM (active).

Regarding `CNCCC(Oc1ccccc1OC)c1ccccc1` (configuration not stated), the Potency entry was “inactive”.

Turning to `O=C(O)c1ccccc1O`, the Potency result was “inactive”.

`CC(=O)OCC(COC(C)=O)OC(C)=O`: the Potency entry was “inactive”.

With `COc1cc(NS(=O)(=O)c2ccc(N)cc2)ncn1`, the Potency result is “inactive”.

As to `COc1ccccc1O`, the Potency is 28.2 µM (active).

Regarding `CN1[C@@H]2CC[C@H]1CC(OC(=O)c1c[nH]c3ccccc13)C2` (some centres not stated), the Potency result was “inactive”.

As for `CC1(C)Oc2ccc(C#N)cc2[C@@H](N2CCCC2=O)[C@@H]1O`, the Potency entry is “inactive”.
